PubChem BioAssay
Activity calls are given as the source filed them.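 Rule for the calls, unless noted: active = inhibition of the reporter signal at or above 50%; inactive = inhibition below 50%.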

What was measured:
[1] = inhibitors of TNFa-induced NFkB p65 translocation, primary screen, imaging, HUVEC, MLSMR starter and 10KST1 sets (AID 438;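 active = inhibition above 20% together with a positive visual image hit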;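 note: compound added about 3h40 before a 20 min TNFalpha stimulation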;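 for inhibition: signal is the nuclear over cytoplasmic p65 intensity ratio per well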); settings: HUVEC TNFa-induced p65 nuclear translocation; cell count: measured here: nuclei count (cytotoxicity indicator), at 2.08 µM; inhibition: at 2 µM, stronger effect = higher value, 0% TNFa-plus-vehicle, 100% no-TNFa wells
[2] = reduction of polyQ htt aggregates in cells – imaging, exon1htt(103Q)mCFP cells, high-content imaging, primary screen (AID 483;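 active = visual image review flags a hit and inhibition of aggregation exceeds 20%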;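 note: compound exposure lasted 3 days before fixation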;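 for nuclei count: percent of the per-plate median nuclei count of sample wells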); settings: exon1htt(103Q)mCFP cell line, aggregate imaging, at 2 µM; inhibition of aggregation: stronger effect = higher value; nuclei count: measured here: cell count, toxicity
[3] = endothelial E-selectin expression blockers – imaging, HUVEC, immunofluorescence, MLSMR starter and 10KST1 sets, primary screen (AID 487;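 active = visually confirmed hit in the image check and inhibition above 20%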;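 for inhibition: signal is fraction of cell area covered by stained E-selectin grains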;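 for nuclei count: 100% = median nuclei count of all wells on the same plate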); settings: HUVEC TNFalpha-induced E-selectin immunofluorescence imaging, at 2 µM; inhibition: stronger effect = higher value; nuclei count: measured here: cell number, toxicity
[4] = target: Voltage-gated potassium channel subunit beta-2 (Rattus norvegicus) (UniProt P62483); assay: inhibitors of rat Kvbeta2 reductase activity – biochemical, NADPH fluorescence, primary screen (AID 622;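 active = fluorescence slope higher than the sample average by over 3 SD, cut at about -0.22 in these data, passing the limit was not always enough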;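 note: slope of raw intensity against log time taken from 70 to 1610 s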); settings: recombinant KvBeta, 4-cyanobenzaldehyde reduction, at 10 µM, stronger effect = higher value
[5] = target: Voltage-gated potassium channel subunit beta-2 (Rattus norvegicus) (UniProt P62483); assay: enhancers of rat Kvbeta2 NADPH turnover – biochemical, NADPH fluorescence, primary screen (AID 623;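 active = NADPH fluorescence slope more negative than the mean of all samples by about 3 SD, 99.7% confidence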;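 note: fluorescence intensity change per second fitted from 20 to 320 s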); settings: Recombinant KvBeta, NADPH fluorescence decrease slope, 10 min; at 10 µM; stronger effect = lower value
[6] = target: Alpha-2C adrenergic receptor (Homo sapiens) (UniProt P18825); assay: compounds altering alpha2C-coupled GIRK flux – cell-based, HEK293 alpha2C/GIRK1/2, thallium flux, primary screen (AID 624;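 active = fluorescence slope after compound addition differing from the mean of all screened samples at 99.7% confidence, in either direction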;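 note: slope of fluorescence ratio to pre-addition baseline per second over 15 to 24 s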); settings: thallium flux BTC fluorescence, at 10 µM, actives lie on both sides
[7] = blockers of RIG-like receptor reporter activation – cell-based, Sendai virus stimulus, luciferase, 10K MLSCN set, TLR/RLR signaling modifier project, primary screen (AID 602276;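 active = inhibition at or above 50% at 10 µM; inactive = inhibition below 50%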;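 note: firefly luciferase from ISG56 promoter only with Renilla not read in this screen; 0% = Sendai virus plus DMSO and 100% = medium plus DMSO without virus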); settings: HEK293 RL24 IRF3 luciferase reporter, at 10 µM, stronger effect = higher value
[8] = TLR3 IRF3 reporter activation blockers – cell-based, poly I:C stimulus, luciferase, 10K MLSCN set, primary screen (AID 602277); settings: HEK293-TLR3 RL24 IRF3 luciferase reporter, at 10 µM, stronger effect = higher value

Alpha-2C adrenergic receptor (Homo sapiens), sequence (P18825 whole entry, looked up): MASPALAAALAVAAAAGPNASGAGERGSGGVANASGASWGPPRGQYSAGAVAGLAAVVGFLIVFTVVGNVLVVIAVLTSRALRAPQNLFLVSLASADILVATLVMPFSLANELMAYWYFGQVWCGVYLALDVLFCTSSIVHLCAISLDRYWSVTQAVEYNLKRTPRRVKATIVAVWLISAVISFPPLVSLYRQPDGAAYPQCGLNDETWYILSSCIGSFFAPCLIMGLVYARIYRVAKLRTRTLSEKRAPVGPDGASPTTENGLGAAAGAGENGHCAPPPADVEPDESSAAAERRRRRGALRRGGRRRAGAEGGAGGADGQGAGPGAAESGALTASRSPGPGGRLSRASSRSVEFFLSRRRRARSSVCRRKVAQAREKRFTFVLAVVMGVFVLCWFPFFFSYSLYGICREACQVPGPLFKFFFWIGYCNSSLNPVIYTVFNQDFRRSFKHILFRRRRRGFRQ
Voltage-gated potassium channel subunit beta-2 (Rattus norvegicus), sequence (P62483 whole entry, looked up): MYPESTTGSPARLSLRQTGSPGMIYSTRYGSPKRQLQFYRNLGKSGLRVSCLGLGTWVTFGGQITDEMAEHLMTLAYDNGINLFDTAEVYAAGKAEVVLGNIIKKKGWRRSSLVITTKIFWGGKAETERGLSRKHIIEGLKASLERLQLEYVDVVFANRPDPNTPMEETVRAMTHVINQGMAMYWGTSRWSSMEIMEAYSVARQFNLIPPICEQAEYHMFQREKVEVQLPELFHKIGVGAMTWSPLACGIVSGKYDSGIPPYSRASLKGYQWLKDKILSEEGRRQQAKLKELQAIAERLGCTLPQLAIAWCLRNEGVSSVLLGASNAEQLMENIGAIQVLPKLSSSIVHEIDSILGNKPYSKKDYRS

Structure (SMILES) | cell count [1] | inhibition [1] | inhibition of aggregation [2] | nuclei count [2] | inhibition [3] | nuclei count [3] | fluorescence slope [4] | NADPH fluorescence slope [5] | slope [6] | inhibition [7] | inhibition [8]
COc1ccc(C(=O)Nc2nc(C)c(C(=O)N(C)C)s2)cc1OC | 435 | 2.8% (inactive) | 5.4% (inactive) | 102% | -16.9% (inactive) | 91.8% | -0.461 (inactive) | 2.3e-06 (inactive) | 0.00371 (inactive) | -7.68% (inactive) | -30.5% (inactive)
N#CCc1c(C#N)c(N)nc(N2CCN(S(=O)(=O)c3ccccc3)CC2)c1C#N | 349 | 1.3% (inactive) | -7.2% (inactive) | 96.4% | 14.3% (inactive) | 108% | -0.427 (inactive) | -4.2e-05 (inactive) | 0.00665 (inactive) | 11% (inactive) | 34.3% (inactive)
CC1=C(C(N)=O)C(c2cccnc2)n2nc(SCc3ccccc3Cl)nc2N1 (configuration not stated) | 533 | -21.6% (inactive) | -13.4% (inactive) | 104% | -130% (inactive) | 107% | -0.463 (inactive) | -5.4e-05 (inactive) | 0.00786 (inactive) | -20.3% (inactive) | 19.5% (inactive)
CN(C)CCNC(=O)c1ccc(COCC(F)(F)F)cc1 | 500 | -2.2% (inactive) | -17.1% (inactive) | 112% | -22.6% (inactive) | 99% | -0.408 (inactive) | -3.8e-05 (inactive) | 0.00605 (inactive) | 14.2% (inactive) | 9.51% (inactive)
O=S(=O)(c1ccc2nc(Cc3cccc(C(F)(F)F)c3)[nH]c2c1)N1CCOCC1 | 383 | 1% (inactive) | 0% (inactive) | 88.3% | -277% (inactive) | 105% | -0.615 (inactive) | -2.8e-06 (inactive) | 0.00522 (inactive) | 11.9% (inactive) | 26.3% (inactive)
Cc1ccc(-c2cc(C(=O)NCCN3CCOCC3)no2)cc1 | 605 | 1.9% (inactive) | 41.6% (inactive) | 69.9% | -4% (inactive) | 101% | -0.452 (inactive) | 8.4e-05 (inactive) | 0.0051 (inactive) | -29.5% (inactive) | -36.6% (inactive)
COc1cccc(-c2nnc(NC(=O)Cc3cccs3)s2)c1 | 710 | -5% (inactive) | 22% (inactive) | 79.8% | 1.2% (inactive) | 92% | -0.452 (inactive) | -3e-05 (inactive) | 0.00526 (inactive) | 2.67% (inactive) | -7.11% (inactive)
c1ccc(N2CCN(Cc3ccnc4ccccc34)CC2)cc1 | 424 | 5.4% (inactive) | 10.4% (inactive) | 83.9% | 43.4% (inactive) | 102% | -0.477 (inactive) | -3.9e-05 (inactive) | 0.0043 (inactive) | -12.4% (inactive) | -22.2% (inactive)
COCCN1CCN(c2c(C)c(C)nc3cc(-c4cccc(OC)c4)nn23)CC1 | 367 | -6.1% (inactive) | -9.2% (inactive) | 80.5% | -52.9% (inactive) | 106% | -0.567 (inactive) | -3.9e-05 (inactive) | 0.0105 (inactive) | 15.2% (inactive) | 16.1% (inactive)
CCOC(=O)CN1CC23C=CC(O2)C(C(=O)Nc2ccc(OC)cc2OC)C3C1=O (configuration not stated) | 563 | 8% (inactive) | 8.7% (inactive) | 81.1% | -54% (inactive) | 116% | -0.574 (inactive) | -1.5e-05 (inactive) | 0.00618 (inactive) | 8.81% (inactive) | 32% (inactive)
Cc1ccc2c(c1)N(CC(=O)Nc1ccc3c(c1)OCCO3)C(=O)CO2 | 362 | -4.9% (inactive) | -2.2% (inactive) | 84.3% | -6.2% (inactive) | 104% | -0.293 (inactive) | -5e-05 (inactive) | 0.0057 (inactive) | 38.1% (inactive) | 99.4% (active)
Cc1cccn2c(=O)c3cc(C(=O)NC4CCCC4)c(=N)n(C4CCCC4)c3nc12 | 786 | 2.4% (inactive) | -58% (inactive) | 107% | -189% (inactive) | 126% | -0.0946 (inactive) | -1.1e-05 (inactive) | 0.00161 (inactive) | 17.5% (inactive) | 32.7% (inactive)
Cc1nc2sc(C(c3cccs3)N3CCC(C(N)=O)CC3)c(O)n2n1 (configuration not stated) | 625 | -3.9% (inactive) | -7.5% (inactive) | 105% | -47.4% (inactive) | 120% | -0.565 (inactive) | -4.6e-05 (inactive) | 0.00644 (inactive) | 14.6% (inactive) | 32.7% (inactive)
CC(C)C(=O)Nc1ccc2c(c1)nc1n2CCSC1 | 378 | -2.5% (inactive) | -0.8% (inactive) | 113% | -3.7% (inactive) | 109% | -0.361 (inactive) | 1.9e-05 (inactive) | 0.00311 (inactive) | -12.7% (inactive) | -20.2% (inactive)
Cc1cc(C)nc(SCCS(=O)Cc2ccc(Cl)cc2)n1 (configuration not stated) | 306 | -3.8% (inactive) | -16.7% (inactive) | 108% | 32.1% (inactive) | 95% | -0.503 (inactive) | 6.2e-06 (inactive) | 0.00559 (inactive) | 5.96% (inactive) | 8.92% (inactive)
Cc1ccc(S(=O)(=O)Cn2nnnc2CN(Cc2ccco2)CC2CCCO2)cc1 (configuration not stated) | 380 | -1% (inactive) | 2.3% (inactive) | 99.8% | -58.1% (inactive) | 69.6% | -0.588 (inactive) | -4.2e-05 (inactive) | 0.00299 (inactive) | -5.71% (inactive) | 0.385% (inactive)
Cc1ccc(OCCN2CCN(C(=O)CCC(=O)Nc3nnc(C)s3)CC2)cc1 | 349 | -4.3% (inactive) | -14.8% (inactive) | 100% | -18.9% (inactive) | 100% | -0.318 (inactive) | -6.3e-05 (inactive) | 0.00527 (inactive) | 9.9% (inactive) | 19.2% (inactive)
NC(=O)COC(=O)CNC(=O)c1ccc(Cl)cc1 | 450 | 11.7% (inactive) | 4.1% (inactive) | 106% | 20.5% (inactive) | 111% | -0.521 (inactive) | -1.3e-05 (inactive) | 0.00666 (inactive) | 18.5% (inactive) | 17.3% (inactive)
CC(=O)NC(Cc1cc(C)ccc1C)C(=O)N1CCN(C(=O)Nc2ccc(C(C)=O)cc2)CC1 (configuration not stated) | 324 | -2.1% (inactive) | -26% (inactive) | 106% | -23.1% (inactive) | 99.8% | -0.378 (inactive) | -4.4e-05 (inactive) | 0.00656 (inactive) | 2.34% (inactive) | -13% (inactive)
COc1ccccc1N1CCN(c2cc(=O)n(Cc3ccc(F)cc3)c(=O)[nH]2)CC1 | 503 | -2.8% (inactive) | 2% (inactive) | 44% | 11.7% (inactive) | 106% | -0.569 (inactive) | -3.7e-05 (inactive) | 0.00657 (inactive) | 17.1% (inactive) | 29.3% (inactive)
Cc1ccccc1Cn1nc(C)c(NC(=O)c2noc3c2CCc2ccccc2-3)c1C | 720 | 2.9% (inactive) | 4.7% (inactive) | 78.3% | -88.7% (inactive) | 108% | -0.588 (inactive) | 4e-06 (inactive) | 0.00754 (inactive) | 8.23% (inactive) | 0.0552% (inactive)
CCOc1ccccc1NC(=O)CN(c1ccc(C)cc1)S(=O)(=O)c1c(C)noc1C | 322 | 2.2% (inactive) | 20.6% (inactive) | 97.9% | 35.2% (inactive) | 64.7% | -0.606 (inactive) | -6.6e-05 (inactive) | 0.00658 (inactive) | 6.02% (inactive) | 28.1% (inactive)
COc1ccccc1OCCOCCn1cnc2ccccc2c1=O | 561 | -2.8% (inactive) | 24.9% (inactive) | 79.3% | 2.6% (inactive) | 94.4% | -0.488 (inactive) | -4.9e-05 (inactive) | 0.00575 (inactive) | 10.3% (inactive) | 12.5% (inactive)
COCCNC(=O)C(c1ccc(C)o1)N(Cc1ccc(F)cc1)C(=O)Cn1nnc2ccccc21 (configuration not stated) | 591 | -8.1% (inactive) | -12.2% (inactive) | 121% | 12.3% (inactive) | 108% | -0.381 (inactive) | -7.3e-05 (inactive) | 0.00726 (inactive) | 9.7% (inactive) | 24.6% (inactive)
N#Cc1nc(-c2ccco2)oc1N1CCN(c2cccc(Cl)c2)CC1 | 744 | -7.5% (inactive) | 20.8% (inactive) | 123% | -75.1% (inactive) | 109% | -0.334 (inactive) | 2.4e-05 (inactive) | 0.00657 (inactive) | 8.62% (inactive) | -3.74% (inactive)
Cc1cc(N2CCOCC2)nc2ccc(NC(=O)C3CCC(C)CC3)cc12 (configuration not stated) | 434 | -2.7% (inactive) | -22.1% (inactive) | 127% | -132% (inactive) | 123% | -0.549 (inactive) | 1.5e-05 (inactive) | 0.00409 (inactive) | -9.82% (inactive) | -31.3% (inactive)
CCOC(=O)c1c(NC(=O)Cn2c(=O)oc3ccccc32)oc(C)c1C(C)=O | 365 | -5.4% (inactive) | -18.8% (inactive) | 74.1% | 1.9% (inactive) | 119% | -0.484 (inactive) | 1.5e-05 (inactive) | 0.00454 (inactive) | 5.7% (inactive) | 11.9% (inactive)
